Here are results for 8 molecules from PubChem BioAssay (NCI).

Among the test systems are HCT-15 colon; HT29 colon; SNB-75 CNS; SNB-19 CNS; U251 CNS; PC-3 prostate; SK-MEL-5 melanoma; UACC-62 melanoma; LOX IMVI melanoma; SK-MEL-28 melanoma; SK-MEL-2 melanoma; SN12C renal; UO-31 renal; ACHN renal; CAKI-1 renal; A498 renal; CCRF-CEM leukemia; MOLT-4 leukemia; TK-10 renal; EKVX NSCLC.
Common to all, as to test: NCI-60 one-dose screen, 48 h (100 = growth as untreated, 0 = no growth, -100 = all killed)
Common to all, as to conditions: 10 µM unless noted

This is part of a sample that, as a whole, favours compounds with a hit. Of some 83,000 tested, about 20% had one in any assay.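 Single-dose data. Exposure time 48 hours. Values below 10 considered active.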 Values without a mark were called inactive. Activity calls are given as the source filed them.

As for `COc1ccc(C2CC(=O)Nc3c2c(C)nn3-c2nc3ccccc3[nH]2)cc1OC` (centres undefined), the growth in the test with HCT-15 colon is 85.9%; in the test with HT29 colon it was 95.3%; in the test with SNB-75 CNS, 50.9%; in the test with SNB-19 CNS it was 84.9%; in the test with U251 CNS, 84.4%; with PC-3 prostate it was 75.4%. Also, the growth in the test on SK-MEL-5 melanoma was 71.2%; in the test on UACC-62 melanoma it was 68.8%; in the test on LOX IMVI melanoma, 44.2%; with SK-MEL-28 melanoma, 88.1%; in the test on SK-MEL-2 melanoma, 77.8%; with SN12C renal, 89.9%. Besides, the growth was 52.4% with UO-31 renal; 85.2% with ACHN renal; 72.8% in the test on CAKI-1 renal; 3.48% (active) with A498 renal; 5.82% (active) with CCRF-CEM leukemia; -31.5% (active) in the test with MOLT-4 leukemia.
As for `CC(C)C[C@H](NC(=O)[C@H](Cc1ccccc1)n1ccc(N2CCCCC2)cc1=O)B(O)O`, the growth with HCT-15 colon is 28.3%; in the test on HT29 colon, 0.204% (active); in the test on SNB-75 CNS, 4.25% (active); in the test on SNB-19 CNS, 29.2%; with U251 CNS, 18.1%; in the test with PC-3 prostate, 27.7%. For the same molecule, the growth was -25.2% (active) in the test on SK-MEL-5 melanoma; -12.5% (active) in the test with UACC-62 melanoma; -72.1% (active) in the test on LOX IMVI melanoma; 28.6% in the test on SK-MEL-28 melanoma; 2.84% (active) in the test with SK-MEL-2 melanoma; 26.7% in the test with SN12C renal. Moreover, the growth in the test with UO-31 renal was -37.2% (active); with TK-10 renal it was 16.9%; in the test on ACHN renal it was 16.1%; in the test on A498 renal, -24.6% (active); in the test on CCRF-CEM leukemia it was 1.97% (active); in the test on MOLT-4 leukemia, -2.84% (active).
Turning to `CCOC(=O)CC/C(C)=N\Nc1ccc([N+](=O)[O-])cc1`, the growth is 35.8% in the test with HCT-15 colon; 52.9% in the test on HT29 colon; 93% with SNB-75 CNS; 95.5% with SNB-19 CNS; 69.1% with U251 CNS; 49.7% in the test with PC-3 prostate. For the same molecule, the growth was 54.3% with SK-MEL-5 melanoma; 23.5% in the test on UACC-62 melanoma; 17.1% with LOX IMVI melanoma; 58.8% in the test with SK-MEL-2 melanoma; 51.9% in the test on EKVX NSCLC; 77.6% in the test with SN12C renal. For the same molecule, the growth in the test on UO-31 renal is 30.3%; in the test with TK-10 renal it was 58.2%; in the test with ACHN renal it was 36.8%; with CAKI-1 renal it was 40.6%; with A498 renal, 85.1%; with CCRF-CEM leukemia, 41.7%. The growth in the test on MOLT-4 leukemia is 35.4%.
On to `CC(C)C[C@H](NC(=O)[C@@H](Cc1ccccc1)n1ccc(Nc2ccccc2)cc1=O)B(O)O`, for which the growth in the test with HCT-15 colon was 28.9%; in the test with HT29 colon, -14.1% (active); with SNB-75 CNS, -18.6% (active); with SNB-19 CNS, 18.1%; in the test on U251 CNS, 5.67% (active); with PC-3 prostate, 21.1%. Moreover, the growth in the test on SK-MEL-5 melanoma is -68.2% (active); with UACC-62 melanoma, -77.1% (active); in the test on LOX IMVI melanoma, -66.7% (active); in the test with SK-MEL-28 melanoma it was 21.7%; in the test with SK-MEL-2 melanoma, -14.9% (active); in the test with SN12C renal, -25.1% (active). Besides, the growth was -44% (active) in the test with UO-31 renal; -0.144% (active) with TK-10 renal; 20.9% in the test with ACHN renal; -47.3% (active) with A498 renal; -5.5% (active) with CCRF-CEM leukemia; -8.47% (active) in the test with MOLT-4 leukemia.
Turning to `COc1ccc(C2=CC(c3ccc(Oc4ccnc5cc(Cl)ccc45)c(OC)c3)c3c(nc(OC)[nH]c3=O)N2)cc1` (centres undefined), the growth was 44.5% in the test on HCT-15 colon; 50.5% in the test with HT29 colon; 73.1% with SNB-75 CNS; 75.1% in the test on SNB-19 CNS; 67.7% with U251 CNS; 54.9% in the test on PC-3 prostate. In addition, the growth with SK-MEL-5 melanoma was 74.6%; in the test on UACC-62 melanoma, 51.9%; in the test on LOX IMVI melanoma, 52.7%; in the test with SK-MEL-2 melanoma, 91.9%; with SN12C renal, 63.7%; with UO-31 renal it was 56.5%. In addition, the growth is 98.5% with TK-10 renal; 57.3% in the test on ACHN renal; 82.9% in the test with CAKI-1 renal; 69.6% with A498 renal; 26.8% with CCRF-CEM leukemia.
Turning to `CC(C)C(C(=O)CCN(C)C)c1ccc(Cl)cc1` (centres undefined), the growth in the test on HCT-15 colon was 92.6%; in the test with HT29 colon, 106%; with SNB-75 CNS, 87.8%; with SNB-19 CNS, 95.1%; in the test on U251 CNS it was 83.7%; in the test with PC-3 prostate, 86.9%. Further, the growth in the test with SK-MEL-5 melanoma was 102%; with UACC-62 melanoma, 89.7%; in the test with LOX IMVI melanoma, 98.5%; in the test with SK-MEL-2 melanoma it was 98.4%; in the test with EKVX NSCLC, 103%; in the test on SN12C renal, 95.4%. Also, the growth in the test with UO-31 renal was 93.3%; with TK-10 renal it was 101%; in the test with ACHN renal it was 101%; in the test on CAKI-1 renal, 102%; in the test on CCRF-CEM leukemia it was 90.6%; with MOLT-4 leukemia, 76.5%.
Consider `COc1cccc(C2CC(=O)Nc3c2c(C)nn3-c2nc3ccccc3[nH]2)c1OC` (centres undefined), for which the growth in the test with HCT-15 colon is 59.4%; in the test with HT29 colon, 86.6%; with SNB-75 CNS it was 74.8%; with SNB-19 CNS, 87.1%; in the test with U251 CNS, 63.6%; in the test on PC-3 prostate, 62.8%. Also, the growth in the test on SK-MEL-5 melanoma was 60.1%; in the test with UACC-62 melanoma it was 51.3%; in the test with LOX IMVI melanoma, 54.2%; with SK-MEL-28 melanoma, 79.5%; in the test on SK-MEL-2 melanoma, 72.7%; with SN12C renal, 75.5%. The growth in the test on UO-31 renal was 73.1%; in the test with ACHN renal it was 56.5%; in the test on CAKI-1 renal it was 80.6%; in the test with A498 renal, -5.31% (active); in the test with CCRF-CEM leukemia, 8.46% (active); in the test with MOLT-4 leukemia, -31% (active).
As for `COc1ccc(NC(=O)CSc2nc3ccccc3c(=O)n2Cc2cc(OC)c(OC)c(OC)c2)cc1`, the growth in the test on HCT-15 colon is 89.5%; in the test on HT29 colon it was 110%; with SNB-75 CNS it was 66.3%; with SNB-19 CNS it was 95.8%; in the test with U251 CNS, 97.7%; with PC-3 prostate it was 85.1%. Moreover, the growth in the test with SK-MEL-5 melanoma is 87.5%; with UACC-62 melanoma it was 74.2%; in the test with LOX IMVI melanoma it was 94.5%; in the test on SK-MEL-2 melanoma, 93%; in the test with SN12C renal it was 79.6%; in the test on UO-31 renal, 73.5%. Also, the growth in the test with TK-10 renal is 96.5%; in the test on ACHN renal it was 80.6%; in the test with CAKI-1 renal, 95.6%; in the test with A498 renal, 87.1%; in the test on CCRF-CEM leukemia, 90.1%; with MOLT-4 leukemia, 68.8%.
